Measured values reported in PubChem BioAssay AID596 (National Center for Advancing Translational Sciences (NCATS), 2007).
Values joined by “and” are separate entries in the source; they are usually repeats but may differ in a detail not shown here. Identical values can stand only once. Out of some 71,000 compounds screened, about 1,400 (2%) were called active. Where a call stands in place of a potency, no number is given. Not shown: some 3% with an inconclusive outcome. This is one part of a sample in which actives are shown more often than they occur. Calls come from the whole dose curve; as a rule, active = well fitted curve in the direction sought with a large enough effect; inconclusive = small, poorly fitted or top-dose-only effect; inactive = no such curve, though single readings can be large or run the other way. Some structures have more than one record in an assay (separate samples or runs), and their calls can disagree.

Target: Microtubule-associated protein tau (Homo sapiens) (UniProt P10636)
Assay: qHTS Assay for Tau Filament Binding;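 note: actives lower thioflavin S fluorescence by blocking filaments or displacing dye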
Conditions: recombinant tau filaments, thioflavin S fluorescence, 15 h; series mostly up to 57.1 µM
From the text: NIH Molecular Libraries Screening Centers Network [MLSCN]
NIH Chemical Genomics Center [NCGC]
Assay Provider: Jeffrey A. Kuret, Ohio State University
Tau monomers form filaments in vitro in the presence of anionic detergents or fatty acids. The dye Thioflavine S (ThS) binds to tau filaments and upon binding, increases in fluorescence several fold. Small molecules that displace ThS binding or prevent filament binding are identified by a reduction in ThS fluorescence. This assay used histidine-tagged, recombinant human tau protein containing the products of exons 2, 3, and 10 that was provided by Jeff Kuret, Ohio State University. To form filaments, 1 uM tau was incubated with 30 uM sodium octadecylsulfate (ODS) in reagent buffer (10 uM thioflavine S, 5 mM 1,4-dithioerythreitol (DTT), 100 mM sodium chloride, 10 mM HEPES pH 7.4) for 15 hrs at 37 C.
NCGC Assay Protocol Summary:
Assay Steps. Two uL/well of 2 uM tau in reagent buffer (10 uM thioflavine S, 5 mM DTT, 100 mM sodium chloride, 10 mM HEPES pH 7.4) was dispensed into solid black 1536-well plates. Twenty-three nL compound was transferred to the assay plate after which 2 uL/well of 60 uM ODS in reagent buffer was dispensed for a final assay volume of 4 uL /well. Following 15 hours of incubation at 37 C, fluorescence was detected by an Envision (Perkin Elmer) using 450/8 nm excitation and 510/23 nm emission.
Keywords: NIH Roadmap, MLSCN, MLI, MLSMR, qHTS, NCGC, Alzheimer's disease, Neurofibrillary lesions, tau, tubulin assembly, microtubule stability, cytoskeletal integrity, fibrillization, thioflavin dyes, Amyloidgenic
Potency is the fitted concentration of half-maximal effect.

Microtubule-associated protein tau (Homo sapiens), sequence (P10636 whole entry, looked up): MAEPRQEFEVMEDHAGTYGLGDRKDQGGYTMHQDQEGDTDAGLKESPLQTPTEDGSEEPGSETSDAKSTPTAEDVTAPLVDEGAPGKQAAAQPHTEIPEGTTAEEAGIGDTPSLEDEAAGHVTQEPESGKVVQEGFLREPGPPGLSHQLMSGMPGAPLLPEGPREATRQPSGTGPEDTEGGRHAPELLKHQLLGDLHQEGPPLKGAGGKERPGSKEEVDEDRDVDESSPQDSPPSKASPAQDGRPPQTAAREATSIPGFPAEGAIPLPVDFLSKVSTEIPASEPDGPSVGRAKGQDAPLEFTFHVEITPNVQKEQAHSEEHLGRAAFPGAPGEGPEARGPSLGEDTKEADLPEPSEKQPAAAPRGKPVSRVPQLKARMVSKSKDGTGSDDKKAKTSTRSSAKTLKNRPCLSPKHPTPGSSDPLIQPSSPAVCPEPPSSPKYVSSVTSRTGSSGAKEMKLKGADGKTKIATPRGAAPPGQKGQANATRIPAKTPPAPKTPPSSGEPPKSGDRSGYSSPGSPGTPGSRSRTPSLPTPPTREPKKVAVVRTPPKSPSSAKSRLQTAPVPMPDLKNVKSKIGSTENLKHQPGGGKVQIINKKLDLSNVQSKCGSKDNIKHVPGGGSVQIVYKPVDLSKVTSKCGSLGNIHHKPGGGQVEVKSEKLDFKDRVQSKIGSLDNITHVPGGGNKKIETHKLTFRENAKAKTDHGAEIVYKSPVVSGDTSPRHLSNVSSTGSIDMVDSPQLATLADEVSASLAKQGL

SMILES | Potency | activity change, negative = inhibition
Nc1ccc([N+](=O)[O-])cc1 | inactive | 
C=CC#N | inactive | 
CC(C)CC(C)Nc1ccc(Nc2ccccc2)cc1 (stereo not given) | 15.8 µM (active) | 
CN1CCN(C(=O)O[C@@H]2c3nccnc3C(=O)N2c2ccc(Cl)cn2)CC1 | inactive | 
Fc1ccc(C(OCCN2CCN(C/C=C\c3ccccc3)CC2)c2ccc(F)cc2)cc1 | 12.6 µM (active) | 
ClCCBr | inactive | 
Cc1cc(-c2ccc(N)c(C)c2)ccc1N | inactive | 
Clc1cccc(Cl)c1Cl | inactive | 
CC(=O)c1c(O)c(C)c(O)c(Cc2c(O)c3c(c(C(=O)/C=C\c4ccccc4)c2O)OC(C)(C)C=C3)c1O | 15.8 µM (active) and 25.1 µM (active) | 
c1ccc(N2CC[C@@]3(CCCNC3)C2)nc1 | inactive | 
c1ccc(CN2CC[C@@]3(CCCNC3)C2)cc1 | inactive | 
CC(C)(Cc1c[nH]c2ccc(Cl)cc12)NCCOc1ccccc1OCC1CC1 | inactive | 
CC(Cl)Cl | inactive | 
N#CCCCl | inactive | 
c1ccc2c(c1)[I+]c1ccccc1-2 | inactive and 39.8 µM (active) | 
ClC(Cl)=C(Cl)C(Cl)=C(Cl)Cl | inactive | 
O=C1C2(Cl)C3(Cl)C4(Cl)C(Cl)(Cl)C5(Cl)C3(Cl)C1(Cl)C5(Cl)C24Cl (stereo not given) | inactive and 15.8 µM (active) | 
CCCCC#N | inactive | 
O=C(Nc1cccc(F)c1)N1CC[C@@]2(CCCN(C(=O)Oc3ccccc3)C2)C1 | inactive | 
C[C@]12CC[C@H](O)C[C@@H]1CC[C@H]1[C@H]2CC[C@]2(C)C(=O)CC[C@@H]12 | inactive | 
CC[C@@](O)(C(=O)O)c1cc2n(c(=O)c1CO)Cc1cc3ccccc3nc1-2 |  | 6.4% [at 11.4 µM] (inactive)
Nc1ccc(Cc2ccc(N)c(Cl)c2)cc1Cl | inactive | 
CCNC[C@H](O)c1cccc(O)c1 | inactive | 
Clc1ccccc1 | inactive | 
CC(C)(C)C(O)(CCc1ccc(Cl)cc1)Cn1cncn1 (stereo not given) | inactive | 
